Bioassay records as filed in PubChem BioAssay.
Only some compounds are listed: those with a hit (about 21% of all), similar ones and a draw of the others.
Shiga toxin inh: A qHTS for Small Molecule Inhibitors of Shiga Toxin. Vero cells, Shiga toxin protein synthesis inhibition reporter. 290,000 tested, 9.2% active. inhibition, % at 38.7 µM; in the data active = inhibition mostly above about 28%, no sharp cut-off; inactive = mostly below about 43%; also: 0% is about no effect
Pf growth 96h: Primary qHTS for delayed death inhibitors of the malarial parasite plastid, 96 hour incubation; 320,000 tested, 6.9% active; AID 504834, 2011; P. falciparum luciferase reporter growth, 96 h; Potency, µM (titrated, usually from 28.7 µM), inactives show at the highest dose activity change, negative = inhibition, hits mostly inhibitors; also: potency is read from the fitted curve at half-maximal effect; % is scaled to controls: 0 for no effect and ±100 for the full control effect
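Readout is luminescence from an integrated firefly luciferase in P. falciparum. Red cells, 2% hematocrit and 0.05% parasitemia final, were cultured with compound through two parasite generations (96 hours) at 37 C, 5% CO2.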
CHX counter-1: Cycloheximide Counterscreen for Small Molecule Inhibitors of Shiga Toxin. 300,000 tested, 12% active. max response, %. cell reporter, cycloheximide protein synthesis inhibition counterscreen; in the data active = max response mostly above about 13%, no sharp cut-off; inactive = mostly below about 14%; also: read at 38.3 µM for the half of the compounds with a filed dose; 0% is about no effect
FBPA Giardia inh: qHTS Assay for Inhibitors of Fructose-1,6-bisphosphate Aldolase from Giardia Lamblia | A8B2U2 | purified Giardia FBPA | Potency, µM (titrated, usually from 59.6 µM), for inactives: at the highest dose activity, negative = inhibition, hits mostly inhibitors | 290,000 tested, 0.71% active; also: potency is read from the fitted curve at half-maximal effect; % is scaled to controls: 0 for no effect and ±100 for the full control effect; nearly all actives have a fitted effect of over 55% in size
Target sequence (A8B2U2 whole entry, looked up): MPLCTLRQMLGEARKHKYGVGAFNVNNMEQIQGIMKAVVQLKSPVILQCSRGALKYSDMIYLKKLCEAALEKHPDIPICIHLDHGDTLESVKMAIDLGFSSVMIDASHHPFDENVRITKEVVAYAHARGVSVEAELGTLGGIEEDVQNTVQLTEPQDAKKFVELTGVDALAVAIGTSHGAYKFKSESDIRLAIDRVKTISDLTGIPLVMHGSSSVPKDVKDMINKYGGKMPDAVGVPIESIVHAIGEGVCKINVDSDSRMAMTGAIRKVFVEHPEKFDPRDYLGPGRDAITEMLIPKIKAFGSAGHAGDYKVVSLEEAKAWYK
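Giardia FBPA (40 nM reagent) was preincubated 10 min at RT with compound (up to 57.5 uM final), then substrate plus GAPDH/TPI/NAD/arsenate coupling system with diaphorase/resazurin was added; resorufin fluorescence (525/598 nm) was read after 20 min.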
NS1 inh: qHTS Assay for Inhibitors of Influenza NS1 Protein Function; Potency, µM (doses to about 46.1 µM), without a hit: at the highest dose activity, positive = more growth; 270,000 tested, 0.4% active; calls by dose curve; also: potency is read from the fitted curve at half-maximal effect; actives are rising curves; nearly all actives have a fitted effect of over 50% in size
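Growth recovery, yeast-based: influenza A NS1 expressed in S. cerevisiae causes slow growth, and suppressors are detected by OD600. The parent strain without NS1 is used as positive control.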
Pf growth 48h: Primary qHTS for delayed death inhibitors of the malarial parasite plastid, 48 hour incubation; P. falciparum luciferase growth in erythrocytes, 48 h; Potency, µM (top dose mostly 28.7 µM), inactives show at the highest dose activity change, negative = inhibition, hits mostly inhibitors; 310,000 tested, 5.9% active; AID 504832, 2011; also: potency is read from the fitted curve at half-maximal effect; % is scaled to controls: 0 for no effect and ±100 for the full control effect
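Luciferase-expressing parasites in RBCs, 2% Hct / 0.1% parasitemia final; RPMI 1640 + 0.5% Albumax; 37 C, 5% CO2, one generation; luminescence read-out, lower signal = inhibition.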
CHX counter-2: Cycloheximide Counterscreen for Small Molecule Inhibitors of Shiga Toxin (Confirmatory) | shares compounds with Shiga toxin inh | Cycloheximide counterscreen, protein synthesis reporter, Shiga toxin assay | Potency, µM (highest dose often 38.3 µM), without a hit: top-dose activity (activation), usual class: activators | 510 tested, 3% active | AID 2318, 2010; calls by dose curve; also: potency is read from the fitted curve at half-maximal effect; 0% is about no effect
An asterisk follows results filed as active; [ ] = another dose, or the depositor's remark. Unless noted, calls follow the shape of the dose curve; as a rule, active = well fitted curve in the direction sought with a large enough effect; inconclusive = small, poorly fitted or top-dose-only effect, or another doubt; inactive = no such curve, though single readings can be large; an effect the other way counts as inactive or inconclusive.

How did O=C(c1ccc([N+](=O)[O-])cc1)N1CCc2ccccc2C1 do in these assays?
Shiga toxin inh: 26.3*; Pf growth 96h: -28.1%; CHX counter-1: 1.2; FBPA Giardia inh: -3.6%; NS1 inh: -15.4%; Pf growth 48h: -9.6%; CHX counter-2: 1.4%

Results for CC(C)=CCC1(CC=C(C)C)C(=O)C(C(=O)c2ccccc2)=C2OC(C)(C)CCC2(CC=C(C)C)C1=O (stereo unspecified) ?
FBPA Giardia inh: 0.3%[12.9 µM]

What do the screens show for `CC1CN(S(=O)(=O)c2cccc(-c3cn4ccccc4n3)c2)CC(C)O1` (stereo unspecified)?
Shiga toxin inh: -20.7; CHX counter-1: 19.1; FBPA Giardia inh: 25.6%; NS1 inh: -81.2%; Pf growth 48h: inconclusive

What do the screens show for `O=C(Nc1cccc(-c2csc(Nc3ccc(Cl)cc3)n2)c1)c1ccccc1`?
Shiga toxin inh: 29.4*; Pf growth 96h: inconclusive; CHX counter-1: 2.1; FBPA Giardia inh: 2.5%; NS1 inh: 15.5%; Pf growth 48h: inconclusive; CHX counter-2: inconclusive

What do the screens show for `O=C(CC1CCCCC1)NCc1nc(-c2ccccc2)no1`?
Shiga toxin inh: 14.7; Pf growth 96h: 20.1%; CHX counter-1: -3.3; FBPA Giardia inh: 0.7%; NS1 inh: -64.2%; Pf growth 48h: 12.0%

What do the screens show for `COc1ccc(C(=O)Nc2cccc(C(=O)N3CCN(C)CC3)c2)cc1`?
Shiga toxin inh: 36.8*; Pf growth 96h: 0.131µM*; CHX counter-1: 15.1; FBPA Giardia inh: -1.2%; NS1 inh: 1.0%; Pf growth 48h: 135.6%; CHX counter-2: 1.1%

How did O=C(OCC(=O)N1CCN(C(=O)c2ccco2)CC1)c1ccccc1OCc1ccc(Cl)cc1 do in these assays?
Shiga toxin inh: 25.5; Pf growth 96h: 372.2%; CHX counter-1: 27.9; FBPA Giardia inh: -5.6%; NS1 inh: -1.4%; Pf growth 48h: -23.3%

Results for Cc1ccc2c(Cl)c(C(=O)N/N=C/c3cccn3C)sc2c1 ?
Shiga toxin inh: 1.5; Pf growth 96h: inconclusive; CHX counter-1: 5.8; FBPA Giardia inh: 5.0%; NS1 inh: 13.9%; Pf growth 48h: 40.4%

What do the screens show for `CC(=O)c1ccc(OCC(=O)c2ccc(-c3ccccc3)cc2)cc1`?
Shiga toxin inh: -8.5; Pf growth 96h: -1.4%; CHX counter-1: -3.1; FBPA Giardia inh: 3.3%; NS1 inh: 1.0%; Pf growth 48h: -2.9%

Results for O=C(COC(=O)c1cncc(Br)c1)Nc1nc(-c2ccc(F)cc2)cs1 ?
Shiga toxin inh: 26.8*; Pf growth 96h: 42.7%; CHX counter-1: 8.3; FBPA Giardia inh: 0.8%; NS1 inh: 2.2%; Pf growth 48h: 58.1%; CHX counter-2: inconclusive

How did CCCCCCCCCCC/C=C\C(C)(C)/C=C\CCCC(=O)O do in these assays?
FBPA Giardia inh: 4.9%; NS1 inh: -2.7%

What do the screens show for `CC(=O)c1ccc(-c2cccc([C@H]3[C@@H]4C=CC[C@@H](C)[C@@H]4C(=O)N3Cc3ccccc3)c2)cc1`?
Shiga toxin inh: 36.1*; CHX counter-1: 17.8; FBPA Giardia inh: -9.3%; CHX counter-2: -0.8%

How did COc1ccc(-c2nnc3sc(-c4ccccc4OC)nn23)cc1 do in these assays?
Shiga toxin inh: 86.7*; Pf growth 96h: -8.6%; CHX counter-1: 1.4; FBPA Giardia inh: 1.7%; NS1 inh: 6.7%; Pf growth 48h: -10.9%; CHX counter-2: -2.4%

Results for O=C(CNC(=O)c1ccco1)Nc1ccc(N2CCCCCC2)cc1 ?
Pf growth 96h: 56.9%; Pf growth 48h: 12.3%

How did COc1cccc(NC(=O)CN(C)C(=O)c2cn(-c3ccccc3)nc2-c2cccs2)c1 do in these assays?
Pf growth 96h: -25.6%; Pf growth 48h: inconclusive

What do the screens show for `CC(=O)/C(C#N)=C1\NC(=O)C(Cc2ccc(C)c(C)c2)S1` (stereo unspecified)?
Shiga toxin inh: 34.2*; Pf growth 96h: inconclusive; CHX counter-1: 11.5; FBPA Giardia inh: 27.7%; NS1 inh: 7.0%; Pf growth 48h: -28.3%; CHX counter-2: 1.8%

Results for O=C(CCNC(=O)c1ccco1)Nc1ccc(Cl)c(C(F)(F)F)c1 ?
Shiga toxin inh: 15.9; Pf growth 96h: 0.5%; CHX counter-1: -3.1; FBPA Giardia inh: -1.1%; NS1 inh: 2.6%; Pf growth 48h: -6.2%

Results for O=C(OCc1nc2ccccc2s1)c1cccc(N2C(=O)CCC2=O)c1 ?
Shiga toxin inh: 57.7*; Pf growth 96h: 43.9%; CHX counter-1: 7.1; FBPA Giardia inh: -6.8%; Pf growth 48h: 3.2%; CHX counter-2: 2.0%

How did O=C(/C=C/Nc1ccc(F)cc1F)c1ccco1 do in these assays?
Shiga toxin inh: 48.7*; Pf growth 96h: -35.0%; CHX counter-1: 9.8; FBPA Giardia inh: -11.8%; NS1 inh: -7.3%; Pf growth 48h: 46.8%; CHX counter-2: 0.252µM*

How did O=[N+]([O-])c1ccc(OCCCOc2cccc3cccnc23)cc1 do in these assays?
Pf growth 96h: inconclusive; CHX counter-1: 1.2; FBPA Giardia inh: -9.9%; NS1 inh: 9.3%; Pf growth 48h: 10.8%

How did O=C(c1cc2c(s1)-c1ccccc1OC2)N1CCN(c2ccccc2)CC1 do in these assays?
Shiga toxin inh: 61.7*; Pf growth 96h: 46.8%; CHX counter-1: 5.0; FBPA Giardia inh: 30.3%; NS1 inh: -24.2%; CHX counter-2: -2.1%

How did CCn1cnc2cc(NCc3ccc(OC)cc3)ccc21 do in these assays?
Shiga toxin inh: 45.5; Pf growth 96h: 45.5%; CHX counter-1: 27.5; FBPA Giardia inh: -5.7%; NS1 inh: -6.8%

Results for Cc1cc(C(=O)COC(=O)c2cccn2C)c(C)n1Cc1ccco1 ?
Shiga toxin inh: 50.3*; Pf growth 96h: 90.3%; CHX counter-1: 10.4; FBPA Giardia inh: -4.1%; Pf growth 48h: 171.6%; CHX counter-2: 0.711µM*

How did N#C/C=C1/NC(=O)c2ccccc2S1 do in these assays?
Shiga toxin inh: 70.8*; Pf growth 96h: 3.7%; CHX counter-1: 0.7; FBPA Giardia inh: -7.9%; NS1 inh: 3.9%; Pf growth 48h: 3.3%; CHX counter-2: 0.7%

How did CCn1c(SCC(=O)NCc2ccco2)nc2c1c(=O)n(C)c(=O)n2C do in these assays?
Shiga toxin inh: 68.2*; Pf growth 96h: -34.4%; CHX counter-1: -2.3; FBPA Giardia inh: 1.5%; NS1 inh: -6.6%; Pf growth 48h: 16.1%; CHX counter-2: -1.1%
